Experiments:
[1] = target: T1, Ephrin type-B receptor 2 (Homo sapiens) (UniProt P29323); conditions: at 1 µM
T1 sequence (whole entry): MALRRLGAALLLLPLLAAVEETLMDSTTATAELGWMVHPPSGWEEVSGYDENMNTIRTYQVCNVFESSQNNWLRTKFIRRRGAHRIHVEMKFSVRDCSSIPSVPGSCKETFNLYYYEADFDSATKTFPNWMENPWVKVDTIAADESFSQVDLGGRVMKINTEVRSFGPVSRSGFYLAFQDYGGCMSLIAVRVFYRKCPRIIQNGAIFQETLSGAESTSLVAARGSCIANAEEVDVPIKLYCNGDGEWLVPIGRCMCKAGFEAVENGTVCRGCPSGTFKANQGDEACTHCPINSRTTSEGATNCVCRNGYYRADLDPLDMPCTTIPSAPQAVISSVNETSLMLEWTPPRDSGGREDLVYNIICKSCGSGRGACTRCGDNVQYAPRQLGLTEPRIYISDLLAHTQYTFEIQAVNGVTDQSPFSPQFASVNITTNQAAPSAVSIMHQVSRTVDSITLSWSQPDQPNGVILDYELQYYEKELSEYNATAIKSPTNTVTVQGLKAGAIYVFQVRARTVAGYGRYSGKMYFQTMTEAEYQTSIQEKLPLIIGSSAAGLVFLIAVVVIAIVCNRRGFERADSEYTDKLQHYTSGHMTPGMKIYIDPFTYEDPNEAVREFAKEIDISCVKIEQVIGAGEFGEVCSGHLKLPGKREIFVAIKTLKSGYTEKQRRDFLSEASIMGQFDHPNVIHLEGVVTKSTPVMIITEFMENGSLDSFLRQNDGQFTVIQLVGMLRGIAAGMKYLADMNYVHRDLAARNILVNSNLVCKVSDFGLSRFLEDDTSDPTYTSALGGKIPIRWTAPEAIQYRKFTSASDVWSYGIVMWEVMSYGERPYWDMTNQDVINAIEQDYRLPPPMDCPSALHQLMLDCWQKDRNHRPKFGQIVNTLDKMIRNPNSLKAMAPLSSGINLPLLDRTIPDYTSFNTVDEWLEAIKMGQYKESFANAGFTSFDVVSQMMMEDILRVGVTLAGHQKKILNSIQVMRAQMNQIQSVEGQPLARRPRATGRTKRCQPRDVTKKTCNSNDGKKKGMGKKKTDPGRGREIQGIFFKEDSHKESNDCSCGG

[2] = target: T2, Ephrin type-B receptor 3 (Homo sapiens) (UniProt P54753); conditions: at 0.1 µM
T2 sequence (whole entry): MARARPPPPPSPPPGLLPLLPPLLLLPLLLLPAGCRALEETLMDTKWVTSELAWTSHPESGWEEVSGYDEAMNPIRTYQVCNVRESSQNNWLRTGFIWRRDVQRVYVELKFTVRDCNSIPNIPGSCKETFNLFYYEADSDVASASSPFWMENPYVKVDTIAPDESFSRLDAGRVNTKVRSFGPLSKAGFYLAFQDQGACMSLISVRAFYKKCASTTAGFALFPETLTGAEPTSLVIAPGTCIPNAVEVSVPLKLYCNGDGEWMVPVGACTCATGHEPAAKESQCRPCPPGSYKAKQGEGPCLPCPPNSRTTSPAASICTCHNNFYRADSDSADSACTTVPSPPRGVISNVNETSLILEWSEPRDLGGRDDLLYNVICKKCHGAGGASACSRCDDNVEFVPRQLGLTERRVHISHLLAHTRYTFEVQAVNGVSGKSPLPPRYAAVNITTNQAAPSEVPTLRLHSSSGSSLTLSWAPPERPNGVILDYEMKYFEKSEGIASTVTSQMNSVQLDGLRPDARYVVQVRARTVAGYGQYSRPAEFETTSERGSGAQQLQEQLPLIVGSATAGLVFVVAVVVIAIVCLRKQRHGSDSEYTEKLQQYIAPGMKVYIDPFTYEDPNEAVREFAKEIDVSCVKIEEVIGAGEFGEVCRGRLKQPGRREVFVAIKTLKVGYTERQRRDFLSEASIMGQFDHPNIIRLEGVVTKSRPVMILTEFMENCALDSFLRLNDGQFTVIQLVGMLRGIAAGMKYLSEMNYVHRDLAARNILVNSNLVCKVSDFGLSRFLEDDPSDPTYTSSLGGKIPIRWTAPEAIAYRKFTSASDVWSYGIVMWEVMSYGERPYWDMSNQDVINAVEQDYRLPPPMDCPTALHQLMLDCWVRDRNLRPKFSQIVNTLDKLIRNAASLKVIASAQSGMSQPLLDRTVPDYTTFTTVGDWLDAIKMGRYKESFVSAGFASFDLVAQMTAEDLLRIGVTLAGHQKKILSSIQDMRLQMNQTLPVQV

[3] = target: T2, Ephrin type-B receptor 3 (Homo sapiens); conditions: at 1 µM
[4] = target: T3, Ephrin type-B receptor 4 (Homo sapiens) (UniProt P54760); conditions: at 0.1 µM
T3 sequence (whole entry): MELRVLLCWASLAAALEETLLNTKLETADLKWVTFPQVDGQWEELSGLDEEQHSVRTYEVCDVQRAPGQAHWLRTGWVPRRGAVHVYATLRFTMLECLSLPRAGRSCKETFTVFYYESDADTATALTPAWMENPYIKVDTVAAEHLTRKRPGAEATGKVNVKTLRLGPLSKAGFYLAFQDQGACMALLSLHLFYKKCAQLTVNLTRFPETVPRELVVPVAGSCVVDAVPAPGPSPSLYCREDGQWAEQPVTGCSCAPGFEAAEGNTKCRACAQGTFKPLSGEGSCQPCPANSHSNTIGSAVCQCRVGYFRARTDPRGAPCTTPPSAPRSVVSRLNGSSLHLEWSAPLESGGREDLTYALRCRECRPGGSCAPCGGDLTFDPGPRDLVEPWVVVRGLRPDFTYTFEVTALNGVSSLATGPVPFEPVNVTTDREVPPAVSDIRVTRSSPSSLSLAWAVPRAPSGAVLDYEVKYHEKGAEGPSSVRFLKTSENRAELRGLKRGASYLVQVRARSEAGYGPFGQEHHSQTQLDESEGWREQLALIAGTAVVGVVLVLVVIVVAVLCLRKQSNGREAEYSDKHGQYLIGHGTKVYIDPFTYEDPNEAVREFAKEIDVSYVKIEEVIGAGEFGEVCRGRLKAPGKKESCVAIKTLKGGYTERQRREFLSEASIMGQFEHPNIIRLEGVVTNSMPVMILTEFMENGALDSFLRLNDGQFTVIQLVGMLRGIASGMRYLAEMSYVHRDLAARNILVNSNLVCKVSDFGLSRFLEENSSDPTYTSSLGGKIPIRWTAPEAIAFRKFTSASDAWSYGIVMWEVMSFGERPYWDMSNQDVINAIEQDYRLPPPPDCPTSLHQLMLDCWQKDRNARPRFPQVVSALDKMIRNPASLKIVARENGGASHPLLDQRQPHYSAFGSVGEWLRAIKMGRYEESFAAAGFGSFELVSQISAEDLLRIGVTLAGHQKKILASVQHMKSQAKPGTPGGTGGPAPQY

[5] = target: T3, Ephrin type-B receptor 4 (Homo sapiens); conditions: at 1 µM
[6] = target: Receptor tyrosine-protein kinase erbB-2 (Homo sapiens) (UniProt P04626); conditions: at 0.1 µM
[7] = target: Receptor tyrosine-protein kinase erbB-2 (Homo sapiens) (UniProt P04626); conditions: at 1 µM
[8] = target: Receptor tyrosine-protein kinase erbB-4 (Homo sapiens) (UniProt Q15303); conditions: at 0.1 µM
[9] = target: Receptor tyrosine-protein kinase erbB-4 (Homo sapiens) (UniProt Q15303); conditions: at 1 µM
[10] = target: Tyrosine-protein kinase Fer (Homo sapiens) (UniProt P16591); conditions: at 0.1 µM
[11] = target: Tyrosine-protein kinase Fer (Homo sapiens) (UniProt P16591); conditions: at 1 µM
[12] = target: Tyrosine-protein kinase Fes/Fps (Homo sapiens) (UniProt P07332); conditions: at 0.1 µM
[13] = target: Tyrosine-protein kinase Fes/Fps (Homo sapiens) (UniProt P07332); conditions: at 1 µM
[14] = target: Fibroblast growth factor receptor 1 (Homo sapiens) (UniProt P11362); conditions: at 0.1 µM
[15] = target: Fibroblast growth factor receptor 1 (Homo sapiens) (UniProt P11362); conditions: at 1 µM
[16] = target: Fibroblast growth factor receptor 2 (Homo sapiens) (UniProt P21802); conditions: at 0.1 µM
[17] = target: Fibroblast growth factor receptor 2 (Homo sapiens) (UniProt P21802); conditions: at 1 µM
[18] = target: Fibroblast growth factor receptor 3 (Homo sapiens) (UniProt P22607); conditions: at 0.1 µM
[19] = target: Fibroblast growth factor receptor 3 (Homo sapiens) (UniProt P22607); conditions: at 1 µM
[20] = target: Fibroblast growth factor receptor 4 (Homo sapiens) (UniProt P22455); conditions: at 0.1 µM;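 also: values are mean percent inhibition of FGFR4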
Fibroblast growth factor receptor 4 (Homo sapiens), sequence (P22455 22-802 limits assumed): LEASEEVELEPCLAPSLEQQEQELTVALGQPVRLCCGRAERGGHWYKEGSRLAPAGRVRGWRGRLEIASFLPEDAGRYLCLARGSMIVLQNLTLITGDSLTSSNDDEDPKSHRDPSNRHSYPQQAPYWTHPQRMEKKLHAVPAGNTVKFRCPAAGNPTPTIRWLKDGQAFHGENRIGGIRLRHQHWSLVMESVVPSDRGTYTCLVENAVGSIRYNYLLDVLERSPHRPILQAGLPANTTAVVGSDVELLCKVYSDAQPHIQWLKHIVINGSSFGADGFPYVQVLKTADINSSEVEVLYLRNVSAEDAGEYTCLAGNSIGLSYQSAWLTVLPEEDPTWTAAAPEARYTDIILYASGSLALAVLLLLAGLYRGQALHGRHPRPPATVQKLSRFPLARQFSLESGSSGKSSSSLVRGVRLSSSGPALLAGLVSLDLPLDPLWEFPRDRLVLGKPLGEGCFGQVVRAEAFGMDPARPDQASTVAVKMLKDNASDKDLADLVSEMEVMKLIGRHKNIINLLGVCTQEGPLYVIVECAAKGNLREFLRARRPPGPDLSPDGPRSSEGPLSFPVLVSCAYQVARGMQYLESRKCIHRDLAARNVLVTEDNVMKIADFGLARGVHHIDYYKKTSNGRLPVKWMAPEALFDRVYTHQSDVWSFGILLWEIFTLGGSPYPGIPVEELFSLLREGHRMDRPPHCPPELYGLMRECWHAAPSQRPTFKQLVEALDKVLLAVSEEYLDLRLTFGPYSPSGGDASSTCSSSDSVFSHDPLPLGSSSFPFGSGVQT

Fibroblast growth factor receptor 2 (Homo sapiens), sequence (P21802 22-821 limits assumed): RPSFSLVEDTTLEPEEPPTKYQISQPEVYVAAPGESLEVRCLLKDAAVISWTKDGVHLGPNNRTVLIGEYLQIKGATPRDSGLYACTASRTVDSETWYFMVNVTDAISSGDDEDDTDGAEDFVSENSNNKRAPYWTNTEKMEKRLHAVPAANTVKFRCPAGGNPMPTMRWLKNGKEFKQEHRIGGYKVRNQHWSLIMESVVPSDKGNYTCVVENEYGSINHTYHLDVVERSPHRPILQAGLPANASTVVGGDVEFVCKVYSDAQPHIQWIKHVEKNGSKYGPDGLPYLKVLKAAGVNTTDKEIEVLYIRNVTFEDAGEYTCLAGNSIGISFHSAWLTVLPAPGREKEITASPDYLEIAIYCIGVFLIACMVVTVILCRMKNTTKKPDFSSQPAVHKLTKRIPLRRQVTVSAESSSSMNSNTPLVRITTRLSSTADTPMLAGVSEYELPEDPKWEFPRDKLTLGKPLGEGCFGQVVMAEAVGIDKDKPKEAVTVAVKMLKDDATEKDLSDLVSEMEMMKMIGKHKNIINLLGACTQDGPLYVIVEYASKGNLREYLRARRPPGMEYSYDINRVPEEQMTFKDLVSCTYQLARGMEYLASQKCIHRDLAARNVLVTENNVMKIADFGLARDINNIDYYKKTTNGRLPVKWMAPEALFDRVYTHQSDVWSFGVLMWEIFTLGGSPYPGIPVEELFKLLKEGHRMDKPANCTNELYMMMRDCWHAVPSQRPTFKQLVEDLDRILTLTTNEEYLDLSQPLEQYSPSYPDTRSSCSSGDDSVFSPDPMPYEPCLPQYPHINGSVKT
Tyrosine-protein kinase Fer (Homo sapiens), sequence (P16591 whole entry, looked up): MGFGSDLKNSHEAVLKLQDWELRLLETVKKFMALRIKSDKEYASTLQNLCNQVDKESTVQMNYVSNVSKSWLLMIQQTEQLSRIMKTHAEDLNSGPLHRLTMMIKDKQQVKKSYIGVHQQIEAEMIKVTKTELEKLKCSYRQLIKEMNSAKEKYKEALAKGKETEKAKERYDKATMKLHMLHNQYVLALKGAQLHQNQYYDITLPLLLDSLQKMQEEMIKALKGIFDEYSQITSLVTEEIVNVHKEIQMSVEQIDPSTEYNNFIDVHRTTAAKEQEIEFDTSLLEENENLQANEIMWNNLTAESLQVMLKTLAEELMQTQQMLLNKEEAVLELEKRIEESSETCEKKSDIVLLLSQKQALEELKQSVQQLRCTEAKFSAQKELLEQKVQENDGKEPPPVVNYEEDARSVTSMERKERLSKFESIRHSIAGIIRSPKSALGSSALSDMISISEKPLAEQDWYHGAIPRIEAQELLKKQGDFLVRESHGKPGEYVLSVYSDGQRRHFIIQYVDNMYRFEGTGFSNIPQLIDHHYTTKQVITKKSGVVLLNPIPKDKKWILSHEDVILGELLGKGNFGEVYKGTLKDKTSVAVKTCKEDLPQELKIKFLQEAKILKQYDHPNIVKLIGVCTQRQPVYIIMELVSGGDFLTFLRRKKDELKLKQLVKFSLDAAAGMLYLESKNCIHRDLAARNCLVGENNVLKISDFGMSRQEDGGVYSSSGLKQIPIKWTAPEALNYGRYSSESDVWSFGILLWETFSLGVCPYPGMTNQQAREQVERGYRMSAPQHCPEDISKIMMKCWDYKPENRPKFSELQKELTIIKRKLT
Fibroblast growth factor receptor 3 (Homo sapiens), sequence (P22607 23-806 limits assumed): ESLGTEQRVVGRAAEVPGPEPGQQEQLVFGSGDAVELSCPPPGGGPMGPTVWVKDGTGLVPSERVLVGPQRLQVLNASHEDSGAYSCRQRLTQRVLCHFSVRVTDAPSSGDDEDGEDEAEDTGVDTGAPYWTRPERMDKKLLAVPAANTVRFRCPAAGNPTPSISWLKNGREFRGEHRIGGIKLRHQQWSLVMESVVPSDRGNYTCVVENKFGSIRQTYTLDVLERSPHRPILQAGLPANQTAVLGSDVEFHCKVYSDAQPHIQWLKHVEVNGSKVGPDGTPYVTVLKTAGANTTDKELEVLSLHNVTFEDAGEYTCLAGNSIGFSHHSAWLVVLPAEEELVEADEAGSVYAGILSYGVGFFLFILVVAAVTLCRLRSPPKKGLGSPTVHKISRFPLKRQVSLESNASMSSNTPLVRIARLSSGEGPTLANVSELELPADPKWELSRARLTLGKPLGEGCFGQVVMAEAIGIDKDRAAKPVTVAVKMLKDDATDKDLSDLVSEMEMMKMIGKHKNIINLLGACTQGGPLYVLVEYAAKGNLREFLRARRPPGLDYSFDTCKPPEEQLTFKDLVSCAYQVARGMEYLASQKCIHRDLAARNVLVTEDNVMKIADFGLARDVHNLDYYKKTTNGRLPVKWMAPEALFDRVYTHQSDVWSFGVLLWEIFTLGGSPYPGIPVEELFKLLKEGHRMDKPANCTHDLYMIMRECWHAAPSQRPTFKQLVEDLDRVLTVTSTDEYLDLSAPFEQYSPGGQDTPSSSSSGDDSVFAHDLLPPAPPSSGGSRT
Receptor tyrosine-protein kinase erbB-4 (Homo sapiens), sequence (Q15303 whole entry): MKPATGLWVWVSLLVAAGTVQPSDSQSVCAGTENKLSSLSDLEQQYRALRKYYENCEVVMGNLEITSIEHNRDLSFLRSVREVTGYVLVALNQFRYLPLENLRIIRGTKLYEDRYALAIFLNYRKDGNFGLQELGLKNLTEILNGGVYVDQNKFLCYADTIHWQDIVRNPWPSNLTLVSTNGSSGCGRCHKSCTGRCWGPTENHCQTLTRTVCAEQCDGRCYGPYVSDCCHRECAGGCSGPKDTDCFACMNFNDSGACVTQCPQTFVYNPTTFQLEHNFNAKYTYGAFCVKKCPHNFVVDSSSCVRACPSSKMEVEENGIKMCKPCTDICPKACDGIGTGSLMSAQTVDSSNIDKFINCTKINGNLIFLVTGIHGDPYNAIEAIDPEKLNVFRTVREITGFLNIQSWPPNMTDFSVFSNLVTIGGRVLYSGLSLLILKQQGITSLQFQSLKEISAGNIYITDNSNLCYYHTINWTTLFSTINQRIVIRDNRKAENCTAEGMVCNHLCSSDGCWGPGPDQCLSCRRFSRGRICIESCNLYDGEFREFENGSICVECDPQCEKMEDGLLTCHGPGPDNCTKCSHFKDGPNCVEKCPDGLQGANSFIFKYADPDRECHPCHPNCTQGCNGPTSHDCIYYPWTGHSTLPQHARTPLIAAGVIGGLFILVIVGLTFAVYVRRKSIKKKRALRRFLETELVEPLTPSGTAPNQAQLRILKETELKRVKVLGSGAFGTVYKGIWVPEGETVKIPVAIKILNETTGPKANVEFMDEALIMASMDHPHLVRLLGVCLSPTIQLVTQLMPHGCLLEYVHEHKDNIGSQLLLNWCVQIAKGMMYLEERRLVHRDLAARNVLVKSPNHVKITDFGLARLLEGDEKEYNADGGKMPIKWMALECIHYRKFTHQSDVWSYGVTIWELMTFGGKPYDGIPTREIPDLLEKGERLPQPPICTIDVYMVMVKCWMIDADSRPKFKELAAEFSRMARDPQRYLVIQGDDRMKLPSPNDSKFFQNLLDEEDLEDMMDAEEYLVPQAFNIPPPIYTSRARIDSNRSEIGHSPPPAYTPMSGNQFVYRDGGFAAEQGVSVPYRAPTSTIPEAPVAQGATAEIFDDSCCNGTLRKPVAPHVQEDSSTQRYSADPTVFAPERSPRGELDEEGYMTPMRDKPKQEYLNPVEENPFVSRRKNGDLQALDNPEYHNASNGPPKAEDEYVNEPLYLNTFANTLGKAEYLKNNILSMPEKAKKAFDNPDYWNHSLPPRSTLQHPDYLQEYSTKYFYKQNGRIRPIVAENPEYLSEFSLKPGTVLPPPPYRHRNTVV

c1ccc(COc2ccc(Nc3ncnc4ccc(-c5ccco5)cc34)cc2)cc1
inhibition [1]: 1.06% | inhibition [2]: 0.82% | inhibition [3]: 3.5% | inhibition [4]: -0.6% | inhibition [5]: 1.67% | inhibition [6]: -0.16% | inhibition [7]: 20% | inhibition [8]: 20.1% | inhibition [9]: 79.3% | inhibition [10]: 1.72% | inhibition [11]: 4.05% | inhibition [12]: 2.03% | inhibition [13]: 1.74% | inhibition [14]: -8.22% | inhibition [15]: -7.82% | inhibition [16]: 1.65% | inhibition [17]: 8.16% | inhibition [18]: 2.01% | inhibition [19]: 7.69% | inhibition [20]: 3.87%

CCN1CCC(CC(=O)Nc2n[nH]c3nnc(-c4cccc(F)c4F)cc23)CC1
inhibition [1]: 3.83% | inhibition [2]: 2.04% | inhibition [3]: 5.11% | inhibition [4]: -0.34% | inhibition [5]: 1.27% | inhibition [6]: 2.4% | inhibition [7]: 3.76% | inhibition [8]: 3.77% | inhibition [9]: 10.1% | inhibition [10]: -0.6% | inhibition [11]: 1.74% | inhibition [12]: 2.37% | inhibition [13]: 2.12% | inhibition [14]: 0.21% | inhibition [15]: 0.41% | inhibition [16]: 0.64% | inhibition [17]: 3.38% | inhibition [18]: -1.19% | inhibition [19]: 1.89% | inhibition [20]: 0.88%

O=C(O[C@H]1CN[C@H](C#Cc2cc3ncnc(Nc4ccc(Cc5ccccc5)cc4)c3s2)C1)N1CCOCC1
inhibition [1]: 6.03% | inhibition [2]: 4.37% | inhibition [3]: 3.49% | inhibition [4]: -0.73% | inhibition [5]: 1.41% | inhibition [8]: 112% | inhibition [9]: 107% | inhibition [10]: -1.21% | inhibition [11]: -0.65% | inhibition [12]: 1.87% | inhibition [13]: 1.71% | inhibition [14]: 1.97% | inhibition [15]: 2.47% | inhibition [16]: 2.52% | inhibition [17]: 1.51% | inhibition [18]: 1.73% | inhibition [19]: 0.73% | inhibition [20]: 4.79%

COc1cc2ncn(-c3cc(OCc4ccccc4C(F)(F)F)c(C(=O)N(C)C)s3)c2cc1OC
inhibition [1]: 3.29% | inhibition [2]: 2.32% | inhibition [3]: 0.33% | inhibition [4]: -1.02% | inhibition [5]: 1.55% | inhibition [6]: 0.2% | inhibition [7]: -1.05% | inhibition [8]: 2.15% | inhibition [10]: -0.2% | inhibition [11]: 3.02% | inhibition [12]: 0.2% | inhibition [13]: 0.64% | inhibition [14]: -1.23% | inhibition [15]: 10.3% | inhibition [16]: 2.76% | inhibition [17]: 20.8% | inhibition [18]: 1.53% | inhibition [19]: 8.98% | inhibition [20]: -1.7%

Fc1ccc(-c2cc(-c3c[nH]nc3-c3ccccn3)ccn2)cc1
inhibition [1]: 10.6% | inhibition [2]: 7.2% | inhibition [3]: 4.44% | inhibition [4]: 3.71% | inhibition [5]: 0.96% | inhibition [6]: 4.82% | inhibition [7]: 6.84% | inhibition [8]: 8.5% | inhibition [9]: 12.7% | inhibition [10]: 4.53% | inhibition [11]: 5.23% | inhibition [12]: 2.57% | inhibition [13]: 3.31% | inhibition [14]: 6.18% | inhibition [15]: 6.81% | inhibition [16]: 5.36% | inhibition [17]: 5.13% | inhibition [18]: 4.33% | inhibition [20]: -0.17%

Nc1nc(-c2ccc(F)cc2)c(-c2ccc3ncccc3n2)s1
inhibition [1]: 15.2% | inhibition [2]: 5.51% | inhibition [3]: 5.14% | inhibition [4]: 1.8% | inhibition [5]: 5.58% | inhibition [6]: 4.65% | inhibition [7]: 6.61% | inhibition [8]: 16.8% | inhibition [9]: 48.5% | inhibition [10]: 2.2% | inhibition [11]: 11.1% | inhibition [12]: 3.07% | inhibition [13]: 4.26% | inhibition [14]: 4.21% | inhibition [15]: 4.14% | inhibition [16]: 4.62% | inhibition [17]: 11.8% | inhibition [18]: 8.15% | inhibition [19]: 11.4% | inhibition [20]: 1.96%

Cc1cccc2c1NC(=O)/C2=N\Nc1ccc(S(N)(=O)=O)cc1
inhibition [1]: 5.1% | inhibition [2]: 5.12% | inhibition [3]: 2.12% | inhibition [4]: 1.36% | inhibition [5]: 2.09% | inhibition [6]: 0.78% | inhibition [7]: 1.05% | inhibition [8]: 11.5% | inhibition [9]: 11% | inhibition [10]: 1.4% | inhibition [11]: 0.93% | inhibition [12]: 2.06% | inhibition [13]: 2.97% | inhibition [14]: 6.31% | inhibition [15]: 5.84% | inhibition [16]: 7.75% | inhibition [17]: 3.25% | inhibition [18]: 3.97% | inhibition [19]: 3.33% | inhibition [20]: 2.12%

— ChEMBL document CHEMBL1961873, “Compounds: GSK PKIS; Assays: Nanosyn kinase panel” (2012)
